The source made the active and inactive calls. Unless noted, no rule for the calls is given here.
Key:
[1] = compounds binding Alexa647 anti-His antibody – biochemical, small-molecule microarray, 635 nm fluorescence, artefact control for SMM control protein annotation, primary screen (AID 1128); conditions: higher = more signal;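 also: score merges feature fluorescence with signal-to-noise for each printed compound spot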
[2] = tested on: Human papillomavirus type 1a E7 protein (residues 1-88); experiment: HPV1a E7 small-molecule binders, primary screen, biochemical, small-molecule microarray, residues 1-88, 635 nm (AID 1129); conditions: small-molecule microarray binding, fluorescence 635 nm; higher = more signal
[3] = molecular target: Focal adhesion kinase 1 (Homo sapiens) (UniProt Q05397); experiment: PTK2 protein binding on printed compound slides – biochemical, small-molecule microarray, 635/667 nm fluorescence, BSA, DTT, primary screen (AID 1130); conditions: 635 nm fluorescence, higher = more signal;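 also: composite of spot emission at 667 nm and signal to noise over triplicate slides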
Chain of Focal adhesion kinase 1 (Homo sapiens) (Q05397 whole entry, looked up): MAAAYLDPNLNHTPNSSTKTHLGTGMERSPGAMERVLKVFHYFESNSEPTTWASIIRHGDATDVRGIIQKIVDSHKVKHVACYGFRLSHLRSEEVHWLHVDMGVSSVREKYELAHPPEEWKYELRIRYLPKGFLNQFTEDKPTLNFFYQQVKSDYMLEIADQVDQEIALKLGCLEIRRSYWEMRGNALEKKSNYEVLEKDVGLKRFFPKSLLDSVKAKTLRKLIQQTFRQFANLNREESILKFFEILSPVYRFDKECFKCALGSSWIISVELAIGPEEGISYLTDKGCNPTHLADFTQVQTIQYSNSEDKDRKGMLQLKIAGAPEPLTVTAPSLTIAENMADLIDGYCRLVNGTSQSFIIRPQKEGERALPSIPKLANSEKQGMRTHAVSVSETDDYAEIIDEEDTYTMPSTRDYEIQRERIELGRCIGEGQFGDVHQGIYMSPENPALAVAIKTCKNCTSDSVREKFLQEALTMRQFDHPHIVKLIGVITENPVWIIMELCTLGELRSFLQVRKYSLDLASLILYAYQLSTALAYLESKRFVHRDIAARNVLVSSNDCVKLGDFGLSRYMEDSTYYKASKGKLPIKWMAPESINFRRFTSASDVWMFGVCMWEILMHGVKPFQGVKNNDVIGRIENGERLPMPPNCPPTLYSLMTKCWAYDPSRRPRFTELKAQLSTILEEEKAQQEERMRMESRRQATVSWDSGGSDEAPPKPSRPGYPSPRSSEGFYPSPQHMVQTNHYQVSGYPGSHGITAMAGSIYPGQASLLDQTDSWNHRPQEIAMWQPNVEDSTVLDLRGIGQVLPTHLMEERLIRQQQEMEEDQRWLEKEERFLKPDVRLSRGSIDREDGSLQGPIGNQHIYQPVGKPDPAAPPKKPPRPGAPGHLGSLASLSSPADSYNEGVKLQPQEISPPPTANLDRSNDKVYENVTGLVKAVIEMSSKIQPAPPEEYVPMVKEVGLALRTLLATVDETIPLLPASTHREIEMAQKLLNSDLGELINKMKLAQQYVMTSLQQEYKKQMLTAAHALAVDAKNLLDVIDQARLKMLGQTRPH

[4] = tested on: Fibrinogen (Alexa647-labelled); experiment: Alexa647-fibrinogen binding to printed small molecules – biochemical, small-molecule microarray, 635/667 nm fluorescence, artefact control for SMM control-protein annotation, profiling panel (AID 1131); conditions: fibrinogen-A647 binding fluorescence, higher = more signal;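 also: z-score merges 667 nm fluorescence with per-spot signal-to-noise over triplicate slides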
[5] = molecular target: Follistatin (Homo sapiens) (UniProt P19883); experiment: FST protein binding to printed compounds – biochemical, small-molecule microarray, 635/667 nm fluorescence, primary screen (AID 1132); conditions: 635 nm fluorescence, higher = more signal
Chain of Follistatin (Homo sapiens) (P19883 whole entry, looked up): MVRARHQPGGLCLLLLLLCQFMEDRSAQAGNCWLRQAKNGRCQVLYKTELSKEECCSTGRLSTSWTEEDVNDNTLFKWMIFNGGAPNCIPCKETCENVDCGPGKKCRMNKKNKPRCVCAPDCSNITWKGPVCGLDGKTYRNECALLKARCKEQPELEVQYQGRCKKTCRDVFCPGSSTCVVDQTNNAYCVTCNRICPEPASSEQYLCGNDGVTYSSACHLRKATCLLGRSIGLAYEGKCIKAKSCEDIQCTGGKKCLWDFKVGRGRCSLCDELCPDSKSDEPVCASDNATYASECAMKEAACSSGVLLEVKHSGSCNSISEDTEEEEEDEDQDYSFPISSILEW

[6] = molecular target: Fibroblast growth factor 2 (Homo sapiens) (UniProt P09038); experiment: basic fibroblast growth factor binding to printed compounds – biochemical, small-molecule microarray, 635/667 nm fluorescence, primary screen (AID 1133); conditions: FGF2, fluorescence 635/667, higher = more signal
Chain of Fibroblast growth factor 2 (Homo sapiens) (P09038 whole entry, looked up): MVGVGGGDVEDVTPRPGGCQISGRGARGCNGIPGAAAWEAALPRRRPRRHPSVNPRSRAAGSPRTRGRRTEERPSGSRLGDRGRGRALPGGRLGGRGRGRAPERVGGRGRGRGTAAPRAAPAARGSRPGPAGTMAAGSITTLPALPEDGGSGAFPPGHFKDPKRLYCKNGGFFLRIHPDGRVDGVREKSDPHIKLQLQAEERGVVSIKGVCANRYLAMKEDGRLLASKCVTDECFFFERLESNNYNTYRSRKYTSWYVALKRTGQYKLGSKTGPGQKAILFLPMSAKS

[7] = JC-1 mitochondrial potential readout, lung cancer cells – cell-based, A549, JC-1 fluorescence, basal, 24 h, 100 nL, profiling panel (AID 1138); conditions: higher = more signal;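 also: A549 lung adenocarcinoma cells under basal conditions with no added stimulus; test concentration not given here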
[8] = tested on: Lefty1; experiment: Lefty1 protein binding to printed compounds – biochemical, small-molecule microarray, 635/667 nm fluorescence, primary screen (AID 1139); conditions: fluorescence 635/667, higher = more signal
[9] = tested on: wheat germ agglutinin (Triticum aestivum), Alexa647-labelled; experiment: Alexa647-WGA lectin binding to printed small molecules – biochemical, small-molecule microarray, 635/667 nm fluorescence, artefact control for SMM control-protein annotation, profiling panel (AID 1140); conditions: WGA-A647 binding, 635 nm fluorescence, higher = more signal;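 also: score merges 667 nm feature emission with signal to noise over triplicate slides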
[10] = molecular target: Luciferin 4-monooxygenase (Photinus pyralis) (UniProt P08659); experiment: inhibition of purified Photinus pyralis luciferase – biochemical, luminescence, purified enzyme, 2006 set, primary screen (AID 1141); conditions: purified firefly luciferase, SteadyGlo luminescence, 30 min; higher = more signal, called active from +8 up or from −8 down;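 also: cell-free assay with purified firefly luciferase at 100 ng per well in PBS; test concentration not given here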
Chain of Luciferin 4-monooxygenase (Photinus pyralis) (P08659 whole entry, looked up): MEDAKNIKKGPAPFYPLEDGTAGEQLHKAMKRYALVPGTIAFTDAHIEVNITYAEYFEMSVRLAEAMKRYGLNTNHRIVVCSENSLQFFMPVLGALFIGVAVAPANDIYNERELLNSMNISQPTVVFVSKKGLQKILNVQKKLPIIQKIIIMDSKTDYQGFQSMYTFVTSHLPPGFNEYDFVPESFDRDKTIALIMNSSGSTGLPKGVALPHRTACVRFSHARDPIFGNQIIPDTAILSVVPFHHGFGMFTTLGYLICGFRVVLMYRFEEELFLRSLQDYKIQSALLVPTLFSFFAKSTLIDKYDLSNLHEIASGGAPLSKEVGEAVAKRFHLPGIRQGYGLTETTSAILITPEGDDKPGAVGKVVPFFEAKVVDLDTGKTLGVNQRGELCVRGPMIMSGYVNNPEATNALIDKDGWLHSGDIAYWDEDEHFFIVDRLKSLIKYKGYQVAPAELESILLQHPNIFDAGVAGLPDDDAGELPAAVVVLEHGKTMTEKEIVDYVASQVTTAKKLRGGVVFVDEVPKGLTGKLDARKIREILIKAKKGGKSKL

[11] = tested on: Wnt5a (protein binding on small-molecule microarray); experiment: small molecules binding Wnt5a protein – biophysical, small-molecule microarray, 635/667 nm fluorescence, primary screen (AID 1142); conditions: 635 nm fluorescence, higher = more signal;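 also: fluorescence read at 667 nm with signal to noise per printed feature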
[12] = ATP-based viability of Huh7 replicon cells – cell-based, CellTiter-Glo luminescence, basal, 48 h, cytotoxicity control for HCV replication inhibitor project, primary screen (AID 1143); conditions: higher = more signal, called active from +8 up or from −8 down;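 also: Huh7 hepatoma cells carrying a hepatitis C replication reporter with no stimulus; test concentration not given here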
[13] = Pseudomonas biofilm growth suppression – PAO1 strain, BacTiter-Glo luminescence, LB-PBS, primary screen (AID 1144); conditions: P. aeruginosa PAO1 biofilm, 12 h, higher = more signal
[14] = basal CRE-LacZ reporter activity in PC12 – cell-based, unstimulated, primary screen (AID 1145); conditions: no forskolin, luminescence, 4.5 h, higher = more signal, called active from +8 up or from −8 down
[15] = forskolin-driven CRE-LacZ activity in PC12 – cell-based, CRE-LacZ reporter, forskolin-stimulated, primary screen (AID 1146); conditions: luminescence, 4.5 h, higher = more signal, called active from +8 up or from −8 down;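 also: PC12 cells with 6xCRE LacZ reporter stimulated by forskolin 10 µM; beta-galactosidase reporter signal reflecting CREB driven transcription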
[16] = molecular target: Streptavidin (Streptomyces avidinii) (UniProt P22629); experiment: compounds binding control protein streptavidin – biophysical, small-molecule microarray, 635/667 nm fluorescence, artefact control for SMM compound annotation, primary screen (AID 1147); conditions: higher = more signal;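 also: signal reflects streptavidin binding to arrayed compounds as a control protein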
Chain of Streptavidin (Streptomyces avidinii) (P22629 whole entry, looked up): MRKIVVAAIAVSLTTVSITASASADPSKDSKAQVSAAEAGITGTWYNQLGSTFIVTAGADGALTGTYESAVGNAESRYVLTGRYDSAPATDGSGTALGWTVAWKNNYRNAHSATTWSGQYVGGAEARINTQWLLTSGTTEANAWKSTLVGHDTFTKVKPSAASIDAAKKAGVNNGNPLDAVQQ

[17] = probe aInhba binding on compound microarray – biochemical, small-molecule microarray, 635/667 nm fluorescence, primary screen (AID 1148); conditions: higher = more signal;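 also: score merges 667nm spot fluorescence with signal-to-noise for antibody binding to printed compounds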
[18] = molecular target: Torsin-1A (Homo sapiens) (UniProt O14656); experiment: TOR1A wild-type binding on microarray – cell lysate, small-molecule microarray, lysate, 635/667 nm, primary screen (AID 1149); conditions: COS7 hTOR1A-WT lysate, 635 nm fluorescence, higher = more signal
Chain of Torsin-1A (Homo sapiens) (O14656 whole entry, looked up): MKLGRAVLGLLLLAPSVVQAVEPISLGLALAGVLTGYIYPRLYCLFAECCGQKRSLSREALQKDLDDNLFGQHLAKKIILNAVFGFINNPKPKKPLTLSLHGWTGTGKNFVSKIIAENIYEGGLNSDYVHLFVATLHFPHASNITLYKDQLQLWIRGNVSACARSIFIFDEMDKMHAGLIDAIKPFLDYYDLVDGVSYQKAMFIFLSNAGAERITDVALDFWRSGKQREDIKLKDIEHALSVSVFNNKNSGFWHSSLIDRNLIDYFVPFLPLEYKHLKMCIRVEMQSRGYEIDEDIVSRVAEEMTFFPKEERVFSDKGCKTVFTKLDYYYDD

[19] = molecular target: Torsin-1A (Homo sapiens) (UniProt O14656); experiment: torsin A mutant lysate binding on microarrays – cell lysate, small-molecule microarray, COS7 lysate, 635/667 nm fluorescence, primary screen (AID 1150); conditions: COS7 hTOR1A mutant lysate, 635 nm fluorescence, higher = more signal;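 also: score pools 667 nm emission and signal to noise measuring lysate protein binding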
[20] = tested on: Sonic hedgehog protein (Shh); experiment: Sonic hedgehog microarray binding compounds – biochemical, small-molecule microarray, 635/667 nm fluorescence, primary screen (AID 1151); conditions: 635 nm fluorescence, higher = more signal;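 also: Shh protein binding to compounds spotted on small-molecule microarray slides; score combines spot fluorescence intensity with signal-to-noise across triplicate slides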

| Structure (SMILES) | composite z-score [1] | composite z-score [2] | composite z-score [3] | composite z-score [4] | composite z-score [5] | composite z-score [6] | z-score [7] | composite z-score [8] | composite z-score [9] | z-score [10] | composite z-score [11] | z-score [12] | z-score [13] | z-score [14] | z-score [15] | composite z-score [16] | composite z-score [17] | composite z-score [18] | composite z-score [19] | composite z-score [20] |
| --- | --- | --- | --- | --- | --- | --- | --- | --- | --- | --- | --- | --- | --- | --- | --- | --- | --- | --- | --- | --- |
| C=CCN1C(=O)[C@@]2(CCS(=O)(=O)c3ccccc3)N=C(c3ccc(OCCCO)cc3)O[C@H]2c2ccccc21 | 1.34 | 1.25 | 0.763 | 0.884 | 1.45 | 1.78 | 0.821 | 0.952 | 0.37 | -1.48 (inactive) | 0.889 | -2.49 (inactive) | 0.369 (inactive) | -0.0808 (inactive) | -1.28 (inactive) | 0.636 | 0.198 | 1.16 | 0.426 | 2.07 |
| CC(C)(C)N1CC=CC23O[C@@H]4C=CCOC(=O)[C@@H]4[C@H]2C(=O)N(CCCCCCO)[C@@H]3C1=O (stereo not given in full) | 0.184 | -0.184 | 0.527 | -1.52 | -1.42 | -0.877 | -0.12 | -0.447 | 0.132 | -0.234 (inactive) | -0.373 | 0.0926 (inactive) | 2.06 (inactive) | 0.475 (inactive) | 0.437 (inactive) | -0.772 | -0.209 | -0.191 | 0.769 | -1.13 |
| NC(=O)NCC#Cc1ccc2c(c1)[C@]1(C(=O)N2)[C@H](C(=O)O)[C@H]2C(=O)O[C@H](c3ccccc3)[C@H](c3ccccc3)N2[C@@H]1c1ccc(OCCO)cc1 | 0.894 | 0.643 | 0.116 | 0.57 | 1.18 | 0.239 | -0.765 | 0.183 | 0.553 | -2.23 (inactive) | 0.0755 | -0.175 (inactive) | -0.015 (inactive) | -0.195 (inactive) | -0.746 (inactive) | 1.15 | -0.102 | -0.0721 | 0.588 | 0.135 |
| COc1ccc([Si](C)(C)[C@H]2[C@H](CCO)O[C@@]3(C(=O)N(Cc4cccc(N5C(=O)COc6ccccc65)c4)c4ccccc43)[C@@H]2C)cc1 | 0.354 | -0.0131 | -0.0804 | 0.0563 | 0.196 | -0.032 | 1.17 | -0.236 | 0.715 | -1.17 (inactive) | -0.285 | -6.25 (inactive) | -1.83 (inactive) | 2.41 (inactive) | -1.52 (inactive) | 0.174 | -0.128 | -0.451 | -0.298 | 0.419 |
| COc1cc(OC)c(C(O)C2C=CC3C(=O)N(C)C(=O)C3N2NC(=O)OC(C)(C)C)cc1Br (stereo not given) | 0.476 | 1.29 | 0.776 | 1.03 | 1.25 | 0.128 | -0.942 | 0.42 | 1.23 | -0.996 (inactive) | 0.326 | 0.558 (inactive) | -0.224 (inactive) | 1.2 (inactive) | 0.922 (inactive) | 1.25 | 0.194 | 0.443 | 0.315 | 0.568 |
